Screening data deposited in PubChem BioAssay by National Center for Advancing Translational Sciences (NCATS).
Sampled rows, rich in hits. Any-hit rate of the full collection: about 2.4%.
D2 PAM-1 – HTS Assay for Positive Allosteric Modulators of the Human D2 Dopamine Receptor: Primary Screen for Potentiators | HEK293 T-REx D2, calcium flux, EC20 dopamine potentiation | D(2) dopamine receptor (Homo sapiens), P14416 | 0.34% of 340,000 active | potentiation, % at 10 µM;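 active = potentiation over 3 SD above the plate norm, cut at about 30% in these data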; also: 0% is about no effect
Target sequence (P14416 whole entry, looked up): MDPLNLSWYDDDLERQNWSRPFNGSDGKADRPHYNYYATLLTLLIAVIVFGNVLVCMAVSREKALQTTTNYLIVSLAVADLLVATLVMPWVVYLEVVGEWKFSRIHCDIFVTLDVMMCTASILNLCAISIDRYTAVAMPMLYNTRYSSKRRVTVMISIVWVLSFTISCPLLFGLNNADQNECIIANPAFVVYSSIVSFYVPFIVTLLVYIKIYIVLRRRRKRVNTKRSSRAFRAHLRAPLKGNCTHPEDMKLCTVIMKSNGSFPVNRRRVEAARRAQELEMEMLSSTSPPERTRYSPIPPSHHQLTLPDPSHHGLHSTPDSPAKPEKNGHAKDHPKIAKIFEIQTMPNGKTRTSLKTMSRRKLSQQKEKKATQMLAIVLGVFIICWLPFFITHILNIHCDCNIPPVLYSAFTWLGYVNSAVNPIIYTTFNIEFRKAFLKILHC
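Potentiation of an EC20 dopamine calcium response is measured in a force-coupled, tetracycline-inducible Hek293 Trex D2 line. Compound-only kinetic reads over 180 s flag agonists before dopamine addition.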
D2 PAM-2 – Beta-Arrestin HTS for Positive Allosteric Modulators of the Human D2 Dopamine Receptor: Potentiators. D(2) dopamine receptor (Homo sapiens), P14416. DiscoveRx D2 beta-arrestin cells, luminescence, 90 min; 100% = 57 uM dopamine signal. potentiation, % (concentration not given with the values). 0.23% of 360,000 active. AID 624464, 2012; in the data active = potentiation above about 50%; inconclusive = mostly about 30% to 49%
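PathHunter D2 cells, attached overnight at 37 deg C, received compound in DMSO plus dopamine at EC20 (50 nM final) for 90 min at 37 deg C. Beta-arrestin recruitment was read as luminescence after 1 h with detection reagent at ambient temperature.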
D2 antag – HTS Assay for Allosteric Antagonists of the Human D2 Dopamine Receptor: Primary Screen for Antagonists; inhibition, % at 10 µM; AID 485344, 2010; HEK293 TREx D2 cells, calcium flux, dopamine EC80; 2% of 340,000 active; in the data active = inhibition above about 30%; inactive = below that, where a call was filed; also: 0% is about no effect
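Compounds are added to dye-loaded, induced HEK293 T-REx cells coupled to calcium release via D2; after a 3 min kinetic read an EC80 dopamine stimulus is given and fluorescence is recorded for 3 more min.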
D2 ag-1 – Beta-Arrestin HTS for Positive Allosteric Modulators of the Human D2 Dopamine Receptor: Agonists; D(2) dopamine receptor (Homo sapiens), P14416; DiscoveRx PathHunter D2 beta-arrestin, luminescence, 90 min; 100% = 57 uM dopamine signal; activation, % (concentration not given with the values); 0.084% of 360,000 active; AID 624465, 2012; in the data active = activation above about 40%; inconclusive = between about 15% and that limit
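DiscoveRx PathHunter D2 beta-arrestin cells (2,100/well) attached overnight, then compound-stimulated 90 min at 37 C in HBSS/10 mM HEPES/0.1% Tween-20 buffer; beta-galactosidase complementation read by luminescence after 1 h at ambient temperature. Dopamine 57 uM final (EC100) as control.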
D2 ag-2 – HTS Assay for Allosteric Agonists of the Human D2 Dopamine Receptor: Primary Screen for Agonists; HEK293 T-REx D2 cells, calcium flux agonist mode; activation, % at 2 µM; 0.53% of 340,000 active; AID 485358, 2010;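 active = activation over 3 SD above normal in the single-dose calcium agonist read, cut at about 30% in these data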; also: 0% is about no effect
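Calcium-flux readout, 1 cycle/sec over 180 s following compound pin transfer, in inducible HEK293 Trex D2 cells (force-coupled); dopamine controls included. Positive calcium responses during this window marked compounds as potential agonists.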
The depositor's hits bear a star; ? = inconclusive; nt = no result given.

SMILES	D2 PAM-1	D2 PAM-2	D2 antag	D2 ag-1	D2 ag-2
CCOC(=O)C1CCN(Cc2cccc(Oc3ccccc3)c2)CC1	nt	-22.4	nt	?	nt
Cc1cc(C)cc(OCC(O)CN2CCN(Cc3ccc4c(c3)OCO4)CC2)c1 (stereo not given)	-21.3	-21.2	2.5	2.3	-0.6
Cc1ccc(CNC(=O)C2CCCN(c3nn4cc(-c5ccc(C)cc5)nc4s3)C2)cc1 (stereo not given)	4.0	nt	nt	nt	-0.2
COc1ccc(-c2c3c(=O)n(C)c(=O)n(C)c3c3n2-c2ccccc2NC3c2ccco2)cc1 (stereo not given)	-3.8	nt	nt	nt	0.8
O=C(NCC1CCCO1)c1nnc(Cc2ccc(F)cc2)o1 (stereo not given)	-2.5	-3.8	38.9*	-4.4	0.7
COc1cccc(C(=O)N2CCN(CCCc3ccccc3)CC2)c1OC	-19.6	-6.5	0.1	3.0	23.9
CC(C)(C)N(Cc1ccccc1)C(=O)CSc1nnc(CNc2ccc(F)cc2)o1	11.4	-3.5	31.6*	-2.8	0.0
N#Cc1c(-c2cccs2)cc(-c2cccnc2)nc1N	-2.1	-1.3	48.7*	-0.4	0.2
Cc1c(Cl)cccc1NC(=O)C(=O)NCCc1csc(-c2cccc(F)c2)n1	-0.7	nt	nt	nt	0.4
COc1ccc(/C=C2\OC(=S)N(C)C2=O)cc1	-7.7	-2.4	-6.3	-1.2	-0.9
CN(C)CCC=C1c2ccccc2C=Cc2ccccc21	-17.3	-27.7	49.1*	4.9	-0.4
C=CCc1cc(Cl)ccc1OCCNCCOC	-48.7	-23.1	55.2*	-3.8	0.2
COc1ccc(Cl)cc1-n1cc(-c2ccccc2)nc1SCC(=O)Nc1ccc(C)cc1	-11.6	nt	nt	nt	1.1
O=C1c2cccc(O)c2C(=O)c2c(O)cc(CO)cc21	nt	88.9*	nt	13.9	nt
CCNC(=O)CC1C(=O)N(CC)C(=S)N1NC(=O)c1ccc(Cl)cc1 (stereo not given)	1.5	-7.5	-7.9	-2.4	0.2
COc1ccc(NC(=O)c2cn(-c3ccccc3)nc2-c2ccncc2)cc1	-20.6	-9.3	68.4*	5.6	-1.0
COc1cccc(NC(=O)c2c(C)oc3nc(C)nc(N4CCCC4)c23)c1	-9.7	nt	nt	nt	-0.3
Fc1ccc([C@@H]2CCNC[C@H]2COc2ccc3c(c2)OCO3)cc1	-9.4	-6.1	40.7*	2.9	14.6
O=C(c1cc(COc2c(F)cccc2F)on1)N1CCC(c2ccccc2Cl)C1 (stereo not given)	32.0*	-14.2	-0.6	-2.0	0.2
CCN(CC)c1ccc(NC(=O)C2CCN(c3nnc(-n4cccc4)s3)CC2)c(C)c1	-11.3	nt	nt	nt	-0.3
CCc1c(C)sc(NC(=S)N2CC(C)OC(C)C2)c1C(=O)OC (stereo not given)	-0.5	68.0*	-3.8	2.2	0.0
Cc1cc(C)c(O)c(-c2cc(C(=O)Nc3ccc(S(=O)(=O)N4CCOCC4)cc3)[nH]n2)c1	35.8*	15.8	-6.5	3.9	0.8
Cc1oc2cc(O)ccc2c(=O)c1Oc1ccccc1	5.1	-17.0	17.0	-3.0	0.3
COc1ccc(-c2cn[nH]c2-c2ccc(OCc3ccc([N+](=O)[O-])cc3)cc2O)cc1	nt	52.3*	nt	11.9	nt
Cc1cc(C)c2c(=O)n(CC(=O)NCCCN3CCOCC3)sc2n1	-3.7	-4.6	2.7	3.4	-0.5
COc1ccc(OC)c(S(=O)(=O)N2CCN(CC(O)COc3ccccc3)CC2)c1 (stereo not given)	-18.6	-10.3	47.9*	-1.6	0.6
Cc1oc(-c2ccc(Cl)cc2)cc1C(=O)NC1CCN(Cc2ccccc2)CC1	-16.4	-18.2	58.1*	-2.7	0.8
O=[N+]([O-])c1ccc(N2CCN(Cc3cccc([N+](=O)[O-])c3)CC2)cc1	-9.7	-4.9	-0.9	-3.7	1.6
CCc1ccc(CNC(=O)c2cnc3sc(N4CCCCCC4)nn3c2=O)cc1	2.4	nt	nt	nt	1.6
COc1cc2c(C)nc(C)c(C#N)c2cc1OC	38.9*	-2.9	4.0	0.5	0.9
